Among the data in PubChem BioAssay AID1835 (Johns Hopkins Ion Channel Center, 2009) are activity increase over dofetilide control, less the hit threshold values, retold here.

Molecules are shown by their SMILES. About 750 (31%) of roughly 2,400 compounds were called active. Some of the results follow. A number with no mark means an inactive call.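 How the source made its calls: active means median signal gain over dofetilide-blocked control wells reaching their mean plus 3 SD, so readout 1 at least 0; inactive means the rest.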

Chain of Voltage-gated inwardly rectifying potassium channel KCNH2 (Homo sapiens) (Q12809 whole entry, looked up): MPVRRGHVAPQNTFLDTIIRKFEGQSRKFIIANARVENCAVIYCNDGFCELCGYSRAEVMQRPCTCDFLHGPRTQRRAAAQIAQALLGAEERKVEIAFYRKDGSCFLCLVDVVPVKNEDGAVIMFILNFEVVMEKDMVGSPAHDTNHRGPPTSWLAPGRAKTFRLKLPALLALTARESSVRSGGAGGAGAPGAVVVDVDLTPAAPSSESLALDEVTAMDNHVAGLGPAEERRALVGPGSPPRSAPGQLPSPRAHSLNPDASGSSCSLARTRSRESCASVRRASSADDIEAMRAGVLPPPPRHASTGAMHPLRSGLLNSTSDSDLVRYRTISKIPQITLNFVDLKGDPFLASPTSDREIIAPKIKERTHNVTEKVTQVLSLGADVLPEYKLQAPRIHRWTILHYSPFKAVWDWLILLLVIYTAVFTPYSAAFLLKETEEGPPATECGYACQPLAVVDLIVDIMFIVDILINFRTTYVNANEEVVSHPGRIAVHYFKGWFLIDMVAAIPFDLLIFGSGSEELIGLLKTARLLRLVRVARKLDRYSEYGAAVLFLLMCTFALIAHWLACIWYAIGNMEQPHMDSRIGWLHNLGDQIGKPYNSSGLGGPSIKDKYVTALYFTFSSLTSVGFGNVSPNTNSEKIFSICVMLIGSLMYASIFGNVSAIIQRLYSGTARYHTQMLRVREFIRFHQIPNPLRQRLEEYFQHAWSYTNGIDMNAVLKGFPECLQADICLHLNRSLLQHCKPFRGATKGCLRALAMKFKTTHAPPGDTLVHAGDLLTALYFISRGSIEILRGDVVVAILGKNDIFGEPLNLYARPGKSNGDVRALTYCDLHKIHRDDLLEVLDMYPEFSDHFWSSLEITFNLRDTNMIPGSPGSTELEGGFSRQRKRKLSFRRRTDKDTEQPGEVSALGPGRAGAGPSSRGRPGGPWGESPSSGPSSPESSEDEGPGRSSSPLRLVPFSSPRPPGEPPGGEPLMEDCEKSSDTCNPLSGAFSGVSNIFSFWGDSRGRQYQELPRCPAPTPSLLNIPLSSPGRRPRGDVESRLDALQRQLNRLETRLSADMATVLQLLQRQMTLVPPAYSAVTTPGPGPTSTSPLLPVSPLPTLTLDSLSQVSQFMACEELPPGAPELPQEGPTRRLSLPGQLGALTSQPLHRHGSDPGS

This test concerns the target Voltage-gated inwardly rectifying potassium channel KCNH2 (Homo sapiens) (UniProt Q12809). The test is described as follows: hERG protection against dofetilide inhibition, confirmation, cell-based, thallium flux, duplicate retest, dofetilide IC70 (AID 1835). Particulars: hERG cell line, FluxOR thallium flux, dofetilide-blocked; at 10 µM; hits give high values.
Regarding `CC(=O)Nc1ccc(S(=O)(=O)NC2(C(F)(F)F)C(=O)Nc3c2c(=O)[nH]c(=O)n3C)cc1` (stereo not drawn), the activity increase over dofetilide control, less the hit threshold was -10%.

`O=C(NC(=S)Nc1ccccc1N1CCCCC1)c1cccs1`: the activity increase over dofetilide control, less the hit threshold is 11% (active).

As to `O=C(O)c1cccc2cc(-c3ccccc3)oc(=O)c12`, the activity increase over dofetilide control, less the hit threshold is -13%. The figure for `COc1cc2c(cc1OC)C(c1ccc([N+](=O)[O-])cc1)N(C(C)=O)CC2` (stereo not drawn) is -36%.

As for `Cc1ccc2oc3c(c(=O)c2c1)C(c1cccs1)N(CCCN(C)C)C3=O` (stereo not drawn), the activity increase over dofetilide control, less the hit threshold is 11% (active). For the molecule `CCCOc1ccc(C2NC(=S)NC(c3ccccc3)=C2C(=O)Nc2ccc(C)cc2)cc1OC` (stereo not drawn), the activity increase over dofetilide control, less the hit threshold was -5%. In the case of `CSc1nc(-c2ccco2)cc(C(F)(F)F)c1C#N`, the activity increase over dofetilide control, less the hit threshold is -17%. `Cc1ccc(NC(=O)c2ccc3c(c2)CCN3S(C)(=O)=O)c(C)c1`: the activity increase over dofetilide control, less the hit threshold is -17%. The value for `CC1CCN(C(=S)NC(=O)c2ccc(C(C)(C)C)cc2)CC1` was 22% (active); that for `CC(=O)Nc1ccc2nc(NC(=O)c3ccc([N+](=O)[O-])o3)sc2c1` was 5% (active); that for `CCOc1ccc(/C=C2\CCc3ccccc3C2=O)cc1` was -13%. On to `CCCN(CCC)C(=S)NC(=O)c1ccc(Cl)cc1Cl`, for which the activity increase over dofetilide control, less the hit threshold is 60% (active).

Take `S=c1[nH]c(-c2cccs2)cn1-c1ccccc1`: the activity increase over dofetilide control, less the hit threshold was -5%. Take `COC(=O)c1sc(NC(=S)NC(=O)c2ccccc2C)nc1C`: the activity increase over dofetilide control, less the hit threshold was 26% (active). With `CC1Cc2ccccc2N1C(=S)NC(=O)C1(C)CC1(Cl)Cl` (stereo not drawn), the activity increase over dofetilide control, less the hit threshold is 42% (active). Take `Cc1cccc2nc(-c3cccnc3)c(NCCC(C)C)n12`: the activity increase over dofetilide control, less the hit threshold was -70%. `O=[N+]([O-])c1ccc(Nc2ccccc2F)nc1`: the activity increase over dofetilide control, less the hit threshold was -3%.

Regarding `Nn1c(SCC(=O)Nc2ccccc2F)nnc1C1CCCCC1`, the activity increase over dofetilide control, less the hit threshold is -10%. Take `COc1ccc(C(=O)NNC(=O)C(=O)Nc2cccc3ccccc23)cc1`: the activity increase over dofetilide control, less the hit threshold is 51% (active). The value for `COc1cccc(OCC(=O)NNC(=O)C(=O)Nc2ccc(OC)cc2OC)c1` was 39% (active).

As to `CC(C)C(=O)Nc1c(-c2ccccc2F)c(=O)c2ccccc2n1C`, the activity increase over dofetilide control, less the hit threshold is -6%. For `CCC1(c2ccccc2)NC(=S)N(c2ccc(C)cc2)N1` (stereo not drawn), the activity increase over dofetilide control, less the hit threshold was 113% (active).

Take `COc1cc(Br)cc(/C=N/NC(=O)Cc2ccccc2)c1O`: the activity increase over dofetilide control, less the hit threshold is -9%. The figure for `Nc1ccc2c(c1)C(=O)C(=O)c1ccccc1-2` is 10% (active); for `COc1ccc(NC(=S)NC(=O)c2csnn2)cc1` it is 23% (active); for `CCc1ccccc1N(CC(=O)NC(C)c1ccccc1)S(C)(=O)=O` (stereo not drawn) it is -15%.

As for `CN(CC(=O)Nc1nc2ccccc2s1)S(=O)(=O)c1ccc(Cl)cc1`, the activity increase over dofetilide control, less the hit threshold was -17%.

Regarding `CC(C)c1nc2sc3c(=S)nc[nH]c3c2c2c1CCC2`, the activity increase over dofetilide control, less the hit threshold was 52% (active). Turning to `COc1ccccc1C(=O)Nc1ccnn1C1CCN(C(=O)c2ccoc2C)CC1`, the activity increase over dofetilide control, less the hit threshold is -7%. `CC1CCCC(C(=O)OCc2ccccc2)N1` (stereo not drawn): the activity increase over dofetilide control, less the hit threshold is -3%. With `Cc1ccc(C(C)C)cc1OCCn1cncn1`, the activity increase over dofetilide control, less the hit threshold was -24%.

With `CCCCCCC1CCC(C(=O)N2CCOCC2)CC1` (stereo not drawn), the activity increase over dofetilide control, less the hit threshold was -5%.

For the molecule `COc1cccc2sc(Nc3nnc(-c4cccs4)o3)nc12`, the activity increase over dofetilide control, less the hit threshold is 52% (active). Take `CCN(/N=C/c1ccc(Cl)cc1)c1cc(=O)n(C)c(=O)[nH]1`: the activity increase over dofetilide control, less the hit threshold was -20%. `CCOC(=O)C1=NN(C(=O)c2ccccc2)C(O)(c2ccc(C)cc2)C1` (stereo not drawn): the activity increase over dofetilide control, less the hit threshold is 1% (active). On to `CCn1cc(C(=O)NCCN(C)C)c(=O)c2cc(F)c(N3CCN(C)CC3)cc21`, for which the activity increase over dofetilide control, less the hit threshold is -17%.

Turning to `O=[N+]([O-])c1cccc(/C=C/c2nc(C=Nc3ccccc3)c(O)o2)c1`, the activity increase over dofetilide control, less the hit threshold is -13%. On to `Cc1ccc(S(=O)(=O)N2CCOCC2)cc1NC(=O)COC(=O)c1cccnc1Cl`, for which the activity increase over dofetilide control, less the hit threshold was -15%.

As for `c1ccc(-c2n[nH]c(-c3ccccn3)n2)cc1`, the activity increase over dofetilide control, less the hit threshold was 7% (active). As for `CCCN1C(=O)/C(=C/c2ccc3c(c2)OCO3)NC1=S`, the activity increase over dofetilide control, less the hit threshold was -13%.

For the molecule `Brc1ccc(-c2noc(CCc3ccccc3)n2)cc1`, the activity increase over dofetilide control, less the hit threshold is -20%. The figure for `COc1ccccc1N=Nc1ccc(O)c2ncccc12` is 2% (active); for `C=C(C)CSc1nc(N)cc(=O)[nH]1` it is -4%; for `Oc1ccc(N2CCN(C(c3cccnc3)c3nnnn3Cc3ccccc3)CC2)cc1` (stereo not drawn) it is 0%.

Turning to `O=C1NCCN1Cc1ccccc1F`, the activity increase over dofetilide control, less the hit threshold is -20%. On to `COc1cc(S(=O)(=O)NCC2COCCO2)ccc1-n1cnnn1` (stereo not drawn), for which the activity increase over dofetilide control, less the hit threshold is -17%. Turning to `N#Cc1ccc(-c2nc3ccc(Br)cc3c(=O)n2O)cc1`, the activity increase over dofetilide control, less the hit threshold was 1% (active). The figure for `C/C(CC(=O)Nc1ccccn1)=N\NC(=O)C(=O)Nc1cccc(Cl)c1C` is -6%; for `O=C(NCc1cccc(Cl)c1)c1ccncc1` it is -10%. As to `CC(C)CC(=O)Nc1nc(=S)ss1`, the activity increase over dofetilide control, less the hit threshold is -11%. With `COC(=O)CSc1nnc(COc2ccc3ccccc3c2)o1`, the activity increase over dofetilide control, less the hit threshold was -10%.

For `CC(=O)c1c(N)[nH]c(-c2ccccc2)nc1=S`, the activity increase over dofetilide control, less the hit threshold was 1% (active).

As for `O=C(c1cc2c(s1)-c1ccccc1OC2)N1CCCC1`, the activity increase over dofetilide control, less the hit threshold is 0%.
